Source: ChEMBL document CHEMBL4513216, “Probing the Open Global Health Chemical Diversity Library for Multistage-Active Starting Points for Next-Generation Antimalarials” (ACS Infect Dis, 2020)
In all, about 69,000 compounds went through this assay and about 8,600 (12%) showed an effect of 50% or more. Shown is part of a subset that was picked to be rich in strong results.

system: Plasmodium berghei; assay: Screen against P. berghei liver stage (PbLuc), transformed with Luciferase, at 10uM; assay type: functional, HepG2; details: tested at 10 uM

SMILES | INHIBITION [%]
CCCn1cc(C(=O)NC2CCN(CC(=O)NC3CC3)CC2)c(C)n1 | 39.4
Cc1n[nH]c(C)c1-c1nccnc1CC1CCNC1 (configuration not stated) | 25
CCSc1ncc(CN2C[C@@H]3CC[C@H]2CN(C2CCOCC2)C3)cn1 | 48.5
COc1cccc2c1OCC(NC(=O)NCCC(N)=O)C2 (configuration not stated) | 15.1
Cc1ccc(N(CCC#N)C(=O)CN2CCCC2c2ccsc2)cc1C (configuration not stated) | -10.75
Cc1nc(-c2cc(C(=O)NCCN3CCOCC3)c3ccccn23)cs1 | -11.6
CC(C)c1nnc2n1CCN(C(=O)c1cn(-c3ccccc3)nn1)C2 | 21.1
N#Cc1ccc(NCc2cccnc2N2CCC(C(N)=O)CC2)cn1 | 57.3
Cc1noc([C@@H]2C[C@@H]3CCN(CC4CCOCC4)C[C@H]3O2)n1 | -23.4
O=C(COc1cccc2c1CCC2=O)NCCOc1ccccc1 | 41.8
Cn1c2c(c(=O)n1C)CN(C(=O)c1ccncc1F)CCC2 | 25.8
CN(C)[C@@H]1COC[C@@H]2CN(Cc3ccc4c(c3)OCO4)C[C@@H]21 | -13.7
CNC(=O)c1cc(NC(=O)Nc2cnn(CC(C)C)c2)ccc1F | 1.56
O=c1ccc(-c2cccs2)nn1CN1CCN(C2CCS(=O)(=O)C2)CC1 (configuration not stated) | -4.52
CCN1Cc2c(C(=O)NC)ncn2-c2ccccc2S1(=O)=O | 45.1
CN1CCN(C(=O)C2CCN(c3cccnn3)C2)CC1 (configuration not stated) | -18.9
Cc1ccc2c(c1)SCC(=O)N2CC(=O)N1CCCC1c1cc(C)on1 (configuration not stated) | -1.45
c1cnn(Cc2nnc3n2CCCN(Cc2ccsc2)C3)c1 | 32.4
COc1ccc(CN2C[C@H]3CN(Cc4ccncc4)C(=O)[C@H]3C2)cc1 | 22.3
CN(C)C(=O)N1CCC2(CC(=O)N(c3ccc4c(c3)OCO4)C2)C1 (configuration not stated) | -4.02
COC1(CNC(=O)NCc2ccccc2)CCSC1 (configuration not stated) | 18.7
Cc1ccc(S(=O)(=O)N2CCN(CCC(N)=O)CC2)s1 | 38.8
CCC(CC)C(=O)NCc1c(C)nn(C)c1N1CCCN(C)CC1 | 24.6
Cc1nc(C)n(CC2CCCN2Cc2nc3ccccc3s2)n1 (configuration not stated) | 33.8

SMILES | INHIBITION [%]
COCCOC(=O)N1CC2=CC(C)(C)COc3ccc(OC)c(c32)C1 | -3.5
Cc1cc(CCC(=O)O)nc(C2CCCN2c2ccnc(C)n2)n1 (configuration not stated) | 50.8
Cc1noc(-c2ccnc(N3CCN(C4CCOCC4)CC3)c2)n1 | 10.7
O=C(Cc1cccc(F)c1)N1CCc2ncnc(N3CCCC3)c2CC1 | -13.9
Cc1cccc(NCC(=O)Nc2cc(F)ccc2F)c1C(N)=O | -33.7
c1cncc(CN2CC(Cc3nccc4cc[nH]c34)C2)c1 | 19.3
O=C(CCc1cc2n(n1)CCCN(C(=O)[C@H]1CCCO1)C2)NC1CC1 | 33.4
O=C(c1ccoc1)N1CCO[C@]2(CCC[C@H]2COCc2cccnc2)C1 | -34.7
O=C(NCc1cc[nH]n1)N1CCC(Oc2ccccc2Cl)CC1 | 50.2
Cc1noc(C)c1C1CCCN1C(=O)CN1C(=O)OC(C)(C)C1=O (configuration not stated) | 40.7
NC(=O)CC1CCN(C(=O)NCCc2ccc(Cl)s2)CC1 | -17.6
Cc1nc(C)n(CC2CN(Cc3cccs3)Cc3nccn3C2)n1 (configuration not stated) | 47.4
CN1CCN(c2ccc(NS(=O)(=O)c3ccc(Cl)s3)cc2C(=O)O)CC1 | -12.6
N#Cc1ccc(OC2CCN(C(=O)COCC3CCCO3)CC2)cc1 (configuration not stated) | -13.9
COc1ccc2c(c1)C(C(=O)NCCCN1CCN(C)CC1)CC(=O)N2 (configuration not stated) | 26
CCOc1c(F)cccc1C(=O)N(c1cccnc1)C(C)C | 55.1
Cn1ncc2ccc(C3CCCN(C(=O)Cc4cccs4)C3)nc21 (configuration not stated) | 58.5
c1cnc(-c2nc(CN3CCCC(N4CCCC4)C3)cs2)nc1 (configuration not stated) | -16.817
Oc1ccc(C2Nc3ccccc3C3=NCCCN32)cc1 (configuration not stated) | 36.4
c1c[nH]c(CN2CCCC(Cc3ccc(NC4CCCC4)nn3)C2)n1 (configuration not stated) | -3.02
CC(C)c1cc(NCC2(CO)CCCC2)ncn1 | 44.3
O=c1[nH]c(NC2CCCC2)nc2nccc(-c3cccs3)c12 | 52.2
CN1CCN(Cc2cnc3n2CCN(C(=O)c2ccoc2)C3)CC1 | 59
CCN(Cc1cnn(C)c1)C[C@H]1CC[C@@H](Cc2ccc(C)nc2)O1 | 12.9

SMILES | INHIBITION [%]
c1ccc2oc(CCCN3CCCCC3Cn3cncn3)nc2c1 (configuration not stated) | -41.1
O=C(Nc1nc(-c2ccccc2)ns1)N1CCC(CO)CC1 | -95.1
O=C(O)[C@@H]1CN(C(=O)Cc2ccccc2Cl)C[C@H]1C1CC1 | 79.2
Cc1cc(C(F)(F)F)nc(CNC(=O)CCn2cccn2)n1 | 58.1
NS(=O)(=O)N1CCc2ccc(NC(=O)CC(F)(F)F)cc21 | 63.3
COc1ccc(NC(=O)c2cccc(CN3CCCC3C)c2)cc1OC (configuration not stated) | 42.6
Fc1ccc(CN2CCOC[C@H](Oc3cccnc3)C2)cc1 | 38.1
CC(C)(C)NC(=O)Cn1c(=O)n(Cc2ccco2)c2ncccc21 | 61.9
CCN(CC)Cc1cc(C(=O)N2CCC3(CC2)NCCNC3=O)c(C)o1 | 12.4
CCCN1CCC(Cc2nc(CN3CCN(C)CC3)no2)CC1 | 54.4
CN1Cc2cnn(CC3CCCC3)c2C(COCC2CC2)C1 (configuration not stated) | 26.3
CN1C[C@H]2CC[C@@H](CC1=O)N2C(=O)c1cc2ccccc2[nH]c1=O | -7.53
CC(C)C(C)NC(=O)Nc1ccc(CS(=O)(=O)C(C)C)cc1 (configuration not stated) | -4.68
Cc1ccc(-c2nc(CN(C)C3CCS(=O)(=O)C3)cs2)o1 (configuration not stated) | 57.7
CC(C)=CCN1CCN(Cc2nccn2C)[C@H]2CS(=O)(=O)C[C@H]21 | 23.9
CCn1nc(C)c(NC(=O)CN2CCC(c3ccccc3Cl)C2)c1C (configuration not stated) | 48.2
COCCNC(=O)c1ccnn1-c1ccc2ccccn12 | 39.3
CC(C)N1CC2(CCCN(Cc3noc(C4CCCC4)n3)C2)CCC1=O (configuration not stated) | 50.5
Cc1nc(-c2cccc(Cl)c2)n(CC(=O)NCC2CCCO2)c(=O)c1C (configuration not stated) | 13.8
COc1cc(Cl)ccc1C(=O)NCC(=O)Nc1nccs1 | -176
Cn1nccc1CNC(=O)CCn1nc(C(F)(F)F)cc1C1CC1 | -49.3
CN(C)C(=O)[C@H]1CO[C@H]2CCN(c3ncc(F)cn3)C[C@H]2C1 | 34.2
COc1cc(N2CC[C@H](O)[C@@H]2Cc2cccnc2)ncn1 | 6.6
CCc1ccc(C(=O)O)cc1S(=O)(=O)N(C)c1cccc(C)c1 | 59.1
